{
  "source": "the supplement of paper PMC11417369",
  "note": "± gives the standard deviation of the averaged measurements. Over roughly 25,000 sequences, “ln(normalized median fluorescence intensity)” has its median near 8.6; the highest 2% begin near 10. The list comes from a sample in which the highest values are over-represented; it also holds similar and randomly drawn sequences.",
  "data": [
    {"system": "PfAP2-EXP AP2 domain (GST-tagged)", "experiment": "gcPBM binding intensity (ln(normalized median fluorescence intensity)); higher = stronger DNA binding", "method_in_brief": "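For binding intensity, the highest Masliner-normalised natural-log median intensity across replicate spots of either probe orientation was taken. Protein bound to the array was stained with Alexa488 anti-GST antibody and scanned at 488 nm. The protein, GST-tagged P. falciparum DNA-binding domains from E. coli at about 25 μg on average, had been applied for 1 h to an Agilent 4 × 180k array of primer-extended double-stranded 36-bp intergenic genomic probes and negative controls.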", "values": [
      {"sequence": "AATAAAAATAAAAATTGTACACTTTTTTAATATTTA [XGTACX_site892]", "gcPBM binding intensity (ln)": "8.11 ± 0.25"},
      {"sequence": "TGTTATATATGTAATTGTACACTTATACAAAATTAT [XGTACX_site6350]", "gcPBM binding intensity (ln)": "8.52 ± 0.22"},
      {"sequence": "CATAAATACATACATACACACATATATATATATATA [CACACA_site2106]", "gcPBM binding intensity (ln)": "10.2 ± 0.41"},
      {"sequence": "TTTTGAAGCTTTAAAACATATATATATATATATATA [CACACA_negctrl_site184]", "gcPBM binding intensity (ln)": "10.3 ± 0.4"},
      {"sequence": "AATAACCACCAACACACACACATATATATATATATA [CACACA_site3540]", "gcPBM binding intensity (ln)": "10.2 ± 0.45"},
      {"sequence": "AATAAATAAGCAACATGTACATACAAATATATACAT [XGTACX_site8529]", "gcPBM binding intensity (ln)": "8.48 ± 0.35"},
      {"sequence": "ATTTATATTAAAAGTGTGCACTTTTTTTTTTTTTTT", "gcPBM binding intensity (ln)": "8.67 ± 0.042"},
      {"sequence": "CTTAAGTAAAATTAAAGTACATGGACAAAAAATATA [XGTACX_site7900]", "gcPBM binding intensity (ln)": "8.87 ± 0.28"},
      {"sequence": "AATATATCATAATGATGTACAAGTAAAACCGTTACA [XGTACX_site4280]", "gcPBM binding intensity (ln)": "8.74 ± 0.52"},
      {"sequence": "TTTGGGATAAAACAAAGTACTAACAAAATATATAAT [XGTACX_site8240]", "gcPBM binding intensity (ln)": "8.85 ± 0.47"},
      {"sequence": "ATATTTATGACCGTACGTACCTAACAATACAATCAA [XGTACX_site4511]", "gcPBM binding intensity (ln)": "8.67 ± 0.099"},
      {"sequence": "AAATGTACAGGACGCACACACATATATATATATATA [CACACA_site3674]", "gcPBM binding intensity (ln)": "10.4 ± 0.81"},
      {"sequence": "ATATAGAACACCTGTGCATGCAAGTGCTAAAAAATT [TGCATGCA_site213]", "gcPBM binding intensity (ln)": "10.175 ± 0.007"},
      {"sequence": "AATATAAACACAAACACACACATATAGATTTATATA [CACACA_site6263]", "gcPBM binding intensity (ln)": "8.55 ± 0.38"},
      {"sequence": "AAATTGTGTTCATCAGCACACACAACATCATGTAAT [CACACA_site8556]", "gcPBM binding intensity (ln)": "8.51 ± 0.41"},
      {"sequence": "ATACATATACACATATGTACATATGAAAAGAAAAAT [XGTACX_site6445]", "gcPBM binding intensity (ln)": "8.94 ± 0.45"},
      {"sequence": "ATTACATGATATATCACACACACATATAGATATATA [CACACA_site7352]", "gcPBM binding intensity (ln)": "8.65 ± 0.44"},
      {"sequence": "TATACTTTATATATTTTGTATATATATTTTTTTTAT [TGCATGCA_negctrl_site530]", "gcPBM binding intensity (ln)": "8.43 ± 0.31"},
      {"sequence": "TCGAACATTAACATAACACACATATATATATATATA [CACACA_site2900]", "gcPBM binding intensity (ln)": "10.2 ± 0.32"},
      {"sequence": "AGTATAGATGTATACACACACCAAACGTTAAAAAAA [CACACA_site7443]", "gcPBM binding intensity (ln)": "8.71 ± 0.53"},
      {"sequence": "TTAGCAACTATTACTACACACATTTGTATTTAATTT [CACACA_site4961]", "gcPBM binding intensity (ln)": "8.49 ± 0.35"},
      {"sequence": "TGTGCTATATTCATATGTACATATAATTATTATATA [XGTACX_site3549]", "gcPBM binding intensity (ln)": "8.86 ± 0.028"},
      {"sequence": "AAAAATTTATTTTTAGGTACACAATTGAATTATTTA [XGTACX_site7008]", "gcPBM binding intensity (ln)": "8.16 ± 0.27"},
      {"sequence": "TTATACACAAAAAAAAAAATATATATATATATATAT [XGTACX_negctrl_site5]", "gcPBM binding intensity (ln)": "10.2 ± 0.61"},
      {"sequence": "TATATATATTTATGTACACACACACCGATAAATAAA [CACACA_site4404]", "gcPBM binding intensity (ln)": "8.91 ± 0.48"},
      {"sequence": "AAGAAATAAATACATACACACATATATATATATATA [CACACA_site3362]", "gcPBM binding intensity (ln)": "10 ± 0.34"},
      {"sequence": "TAATTTTTTTTTTTTTTTTTTTTTTTTTTTTTCCTT [CACACA_negctrl_site1095]", "gcPBM binding intensity (ln)": "7.8 ± 0.61"},
      {"sequence": "TGCTACATTTTATGTACACACATATACAGATATATA [CACACA_site4646]", "gcPBM binding intensity (ln)": "8.42 ± 0.26"},
      {"sequence": "TATAAGAGAAGAAGAAAAAAAAGGTTTCTATAGAAA [XGTACX_negctrl_site421]", "gcPBM binding intensity (ln)": "8.76 ± 0.52"},
      {"sequence": "CATTAAAAAGAAAGTTCACACACATATATATGACGG [CACACA_site8836]", "gcPBM binding intensity (ln)": "8.84 ± 0.57"},
      {"sequence": "TCCATATGCAAACTGGTGCACAAGTAGCTTTTATAT", "gcPBM binding intensity (ln)": "8.99 ± 0.3"},
      {"sequence": "TATATATATATATGTACACACACACCGATAAATAAA [CACACA_site8041]", "gcPBM binding intensity (ln)": "10.21 ± 0.085"},
      {"sequence": "ATGTAGGTTAATTATTGTACGTAGGGGGTGTATATT [XGTACX_site3973]", "gcPBM binding intensity (ln)": "10.2 ± 0.48"},
      {"sequence": "ATATATATATATATATGTACATACTATACAATAATT [XGTACX_site3546]", "gcPBM binding intensity (ln)": "10.4 ± 0.29"},
      {"sequence": "TTATAATAAATATATAAAAAAAAAAAAAAAAAAAAA [CACACA_negctrl_site1639]", "gcPBM binding intensity (ln)": "7.97 ± 0.23"},
      {"sequence": "AGAAATAAGAAATATACACACATATAAATATAAATA [CACACA_site7342]", "gcPBM binding intensity (ln)": "8.52 ± 0.55"},
      {"sequence": "TATATATTAAAACACACACACATATATATATATATA [CACACA_site3787]", "gcPBM binding intensity (ln)": "10 ± 0.38"},
      {"sequence": "AAAAAAAAAAAAATGTAATTTTTTAATTATTTATAT [GTGCAC_negctrl_site436]", "gcPBM binding intensity (ln)": "7.96 ± 0.43"},
      {"sequence": "TGTTCATTTATTTACTTACACACTTTATATATGTGG [CACACA_site1410]", "gcPBM binding intensity (ln)": "8.79 ± 0.53"},
      {"sequence": "AAAGGATATAGACACACACACACATATATATATATA [CACACA_site2200]", "gcPBM binding intensity (ln)": "10.2 ± 0.14"},
      {"sequence": "TTTTTTTTTTTTTTTTGTACATATACATATATATAT [XGTACX_site1981]", "gcPBM binding intensity (ln)": "9.3 ± 0.11"},
      {"sequence": "ATTTATATATATATAGGTACACATATTTATATATAA [XGTACX_site8487]", "gcPBM binding intensity (ln)": "8.23 ± 0.2"},
      {"sequence": "ATTTTGTTATGAAACACACACATATATATATATATA [CACACA_site3650]", "gcPBM binding intensity (ln)": "10.2 ± 0.18"},
      {"sequence": "CTTTAAACCCTGAACACACACAAATACACCCAAAAA [CACACA_site4297]", "gcPBM binding intensity (ln)": "8.81 ± 0.42"},
      {"sequence": "TATTTTTTTTTTTTTTTTTTTTTAAAACATATCAAT [CACACA_negctrl_site925]", "gcPBM binding intensity (ln)": "7.95 ± 0.64"},
      {"sequence": "ATAAATATAGGACACACACACATATTATATATATAT [CACACA_site5658]", "gcPBM binding intensity (ln)": "9.65 ± 0.12"}
    ]}
  ]
}
